What all share (assay): NCI-60 one-dose screen, 48 h (100 = growth as untreated, 0 = no growth, -100 = all killed)
What all share (settings): 10 µM

Test [1] relates to NCI-H23 lung.
The subject of test [2] is NCI-H226 lung.
The test system of test [3] is NCI-H322M lung.
Test [4] concerns HOP-62 NSCLC.
For test [5], the system named is NCI-H460 lung.
The subject of test [6] is HOP-92 NSCLC.
Test [7] concerns NCI-H522 lung.
In test [8] the test system is A549/ATCC NSCLC.
For test [9], the system named is 786-0 renal.
The test system of test [10] is COLO 205 colon.

The panel holds about 83,000 compounds, 20% with a hit somewhere; the sample as a whole holds those more often.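 Each cell line was grown in a 96-well plate and treated with one concentration of compound for 48 hours. Values below 10 were considered active.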 Unmarked numbers belong to inactive results. The source made the active and inactive calls.

With `N[C@@H](CSSC[C@H](N)C(=O)Nc1ccc(OCC2CCCC2)cc1)C(=O)Nc1ccc(OCC2CCCC2)cc1`, the growth was -92.9% (active) in test [1]; -72.5% (active) in [2]; -99.5% (active) in test [3]; -90.7% (active) in test [4]; -77.1% (active) in test [5]; -72.8% (active) in [6]. Moreover, the growth in [7] was -93.2% (active); in [8], -90.7% (active); in [9], -59.9% (active); in test [10], -92.5% (active).

Consider `O=C(NO)c1ccc(Cn2ccc3c(Nc4ccccc4)ncnc32)cc1`, for which the growth in [1] was -87.2% (active); in test [2], 32%; in test [3], 42.7%; in [4] it was 14.4%; in [5], 13.1%; in test [6], -16.3% (active). For the same compound, the growth in [7] is -40.4% (active); in test [9], 31%; in test [10], -84.9% (active).

Turning to `COc1ccc2[nH]c(=O)c(CSc3cccc(N)c3)cc2c1`, the growth in test [1] is 79.2%; in test [2] it was 74.5%; in test [3], 74.6%; in test [4], 61.5%; in test [5], 20.7%; in [6], 76.5%. The growth in test [7] was 62.6%; in test [8], 46.4%; in test [9], 55%; in test [10], 2.77% (active).

For the compound `NS(=O)(=O)c1ccc(NC(=O)CSc2ccc(-c3ccc(Cl)cc3)nn2)c(Br)c1`, the growth in test [1] is 61.1%; in [2], -5.33% (active); in [3], 48.5%; in test [4], 2.17% (active); in test [5], 23%; in test [6], -14.4% (active). The figures for the growth in test [7], in [9] and in test [10] were 63.6%, 19.1% and 69.4%, respectively.

For the compound `O=C1c2ccccc2C(=O)c2c1c(C(=O)c1ccc(Cl)cc1)n1c2ccc2c3ccccc3ccc21`, the growth in [1] is 96%; in [2], 103%; in [3], 113%; in [4], 92.5%; in [5], 109%; in test [6], 98.6%. Further, the results for the growth in test [7], in test [9] and in test [10] were 93.5%, 110% and 128%, respectively.

As for `CCCCOc1ccc(Nc2nc3ccccc3nc2Nc2ccc(OCCCC)cc2)cc1`, the growth in test [1] is 82.6%; in test [2], 96.6%; in test [3] it was 106%; in test [5] it was 60.1%; in test [6] it was 97.4%; in [7], 88.5%. The growth in test [8] was 89.4%; in test [9] it was 72.1%; in test [10], 116%.

Turning to `Cc1ccc(-c2nc(Nc3ccccc3C(=O)O)c3ccccc3n2)cc1`, the growth in test [1] was -4.11% (active); in test [2], 15.3%; in [3], 33.8%; in [5], -9.44% (active); in test [6], -19.5% (active); in test [7], 33.2%. The growth in [8] was 30.5%; in test [9], 18.7%; in test [10] it was 80.9%.

For `CCCCSc1nc(Nc2ccc(/C(C)=N/NC(N)=S)cc2)c(C#N)c(-c2ccccc2)n1`, the growth was 23.7% in [1]; 4.29% (active) in [2]; 59% in test [3]; 12.1% in test [5]; -19.7% (active) in test [6]; 39.6% in test [7]. The growth in [8] is 12.8%; in [9] it was 3.01% (active); in [10], 59.6%.

On to `Cc1ccc(NC(=O)NCn2c(=O)[nH]c3ccccc3c2=O)cc1`, for which the growth in test [1] was 53.2%; in test [2], 22.5%; in [3], 89.1%; in test [5], 64.7%; in test [6], 30.7%; in test [7], 73.7%. For the same compound, the growth in test [8] was 81.1%; in test [9] it was 50.7%; in test [10] it was 115%.

In the case of `O=C(CNc1nc(-c2ccccc2)cs1)Nc1cccc([N+](=O)[O-])c1`, the growth is -92.5% (active) in [1]; -42.5% (active) in [2]; -71.4% (active) in [3]; 4.92% (active) in test [5]; -49.2% (active) in [6]; -83.2% (active) in test [7]. Moreover, the growth in test [8] is -72.7% (active); in test [9], -85.1% (active); in test [10], -64.1% (active).

Consider `Cn1cc(/C=N/Nc2ccnc3cc(Cl)ccc23)c2ccccc21`, for which the growth was -84.1% (active) in test [1]; -67.5% (active) in [2]; -99.6% (active) in [3]; -67.5% (active) in [5]; -68% (active) in test [6]; -68.1% (active) in [7]. For the same compound, the growth is -39% (active) in test [8], -65.2% (active) in [9] and -59% (active) in test [10].

As to `COc1ccc(NC(=O)Cn2c(/C=C/c3ccc(N(C)C)cc3)nc3ccccc3c2=O)cc1`, the growth in test [1] is 49.8%; in test [2], -15.2% (active); in [3], 46.4%; in [4], 39.3%; in [5], 19.5%; in test [6], -2.51% (active). The growth in test [7] is 44.1%; in test [9], 7.97% (active); in test [10], 47%.

With `CN1CCc2c(sc3ncnc(N/N=C/c4cn(-c5ccccc5)nc4-c4ccc(Cl)cc4)c23)C1`, the growth in test [1] is -20.6% (active); in [2], 33.1%; in [3], 28.7%; in [4], 29.8%; in test [5] it was 1.06% (active); in test [6], 45.7%. Also, the results for the growth in test [7], in test [9] and in test [10] were 3.5% (active), 25.3% and -30.1% (active), respectively.

Values taken from PubChem BioAssay (NCI).
